Measured values from PubChem BioAssay AID1405 (National Center for Advancing Translational Sciences (NCATS), 2008).
Records with an inconclusive call do not appear. Calls of active or inactive are those of the source. Calls come from the whole dose curve.

Assay: Confirmation and Secondary Assays for Modulators of Hemoglobin Beta Chain Splicing at IVS2 654 and 705 loci
Conditions: HeLa beta-globin IVS2-654 splicing GFP reporter, 48 h
Excerpt: NIH Chemical Genomics Center [NCGC]
NIH Molecular Libraries Screening Centers Network [MLSCN]
PI Name: Dr. Ryszard Kole
Modulation of Alternative Splicing as Therapy
Abnormal splicing is associated with a number of diseases, including cancer and genetic diseases such as cystic fibrosis, muscular dystrophy and beta-thalassemia. Alteration of disease associated splicing patterns provides a promising target for treatment. […] Mutations in the second intron of the b-globin gene at positions 654 or 705 are clinically relevant and cause mis-splicing which results in an out of frame gene product.
EGFP-654 HeLa Cells as screen system.
(§1) HeLa cell lines were stably transfected with a construct in which the EGFP (enhanced green fluorescent protein) cDNA was interrupted by the second intron of the beta-globin gene (IVS2-654). The ISV2 intron contains mutations which cause mis-splicing of EGFP and premature termination of EGFP which results in a nonfluorescent protein product. […] Expression of the transgene was driven by the CMV promoter. We concluded that a low molecular weight compound, which restored correct splicing of intron 2 would also generate functional EGFP protein, resulting in a fluorescent signal. Thus, the HeLa cells that express the EGFP-654 construct can be used for high throughput screening of a chemical library.
EGFP-705 HeLa Cells as screen system.
as §1, with “(IVS2-705).” for “(IVS2-654).”, “EGFP-705” for “EGFP-654”, “validation of splice site specificity of compounds identified in primary” for “high throughput”, “the ISV2 654 construct.” for “a chemical library.”
NCGC Assay Protocol Summary:
Confirmatory Screening. Freshly thawed HeLa EGFP-654 or EGFP-705 cells were seeded in 5 ul of optimem media (Invitrogen) containing 2 % fetal calf serum (Hyclone) and 1x penicillin/streptomycin (Invitrogen) at a concentration of 500 cells per well in 1536-well plates. Cells were incubated overnight at 37C in 5% CO2. The next day, cells were treated with DMSO, 500 nM antisense ISV2 654 (or 705) PNA control oligo, or library compound and allowed to grow at 37C in 5% CO2 for 2 days. The PNA oligo blocked the mutation site in the intron and allowed proper (wild type) splicing to occur, resulting in full length EGFP expression and also allowed for optimization of the assay parameters. Plates were read in the Acumen Explorer (TTP Labtech) using 488 nm laser excitation and 500-520 nm emission PMT filter in a 1 x 8 uM capture mode, and were read immediately after compound pinning (beta-globin-654-gfp-0hr), at 24 hours (beta-globin-654-gfp-24hr and beta-globin-705-gfp-24hr), and at 48 hours (beta-globin-654-gfp-48hr and beta-globin-705-gfp-48hr). Fluorescnet objects ranging in size from 5 to 250 uM were measured and the total peak GFP intensity for each well was used for data analysis. Cell death was measured by quantitating protease release by sick and dying cells using Promega's luminescent Cytotox-Glo reagent. Cells were treated with 2ul of Cytotox- Glo reagent incubated at room temperature for 5 minutes and read in the Viewlux plate reader with a 30 second integration time (beta-globin-654-protease-48hr and beta-globin-705-protease-48hr).
Keywords: Thalassemia, beta-thalassemia, beta-globin, EGFP, ISV2 654, ISV2 705, SSO, PNA, antisense, splicing, MLSMR, MLSCN, NIH Roadmap, qHTS, NCGC

Potency, active:
Nc1nc(=S)c2[nH]cnc2[nH]1 1120 nM
Cn1cnc([N+](=O)[O-])c1Sc1ncnc2nc[nH]c12 2000 nM
S=C1NC=NC2N=CNC12 (stereo not drawn) 1580 nM
O=c1[nH]c(=O)n([C@@H]2O[C@H](CO)[C@@H](O)[C@H]2O)cc1F 3980 nM
Nc1nc2n[nH]nc2c(=O)[nH]1 2510 nM
Nc1nc(=S)c2ncn([C@H]3O[C@@H](CO)[C@@H](O)[C@@H]3O)c2[nH]1 1260 nM
OCC1OC(n2cnc3c(=S)nc[nH]c32)C(O)C1O (stereo not drawn) 1780 nM
CCn1c(C)nc([N+](=O)[O-])c1Sc1ncnc2nc[nH]c12 2000 nM
